Results as given in PubChem BioAssay (NCI).
About 83,000 compounds went through this panel and 20% of them were active in at least one assay; those are over-represented in the sample as a whole.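 Plates (96-well) were seeded with cells, treated with compound at one concentration, and incubated for 48 hours before percent growth was determined.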 The source made the active and inactive calls.

System: A498 renal
Assay: NCI-60 one-dose screen, 48 h (100 = growth as untreated, 0 = no growth, -100 = all killed)
Conditions: 10 µM unless noted
Protocol: Growth inhibition of the A498 human tumor cell line is measured as a screen for anti-cancer activity. Cells are grown in 96 well plates and exposed to the test compound for 48 hours. Compounds are tested at a single concentration, which is 10^-5 M for most compounds. The reported endpoint is percent growth (GI% or GIPRCNT), where numbers from 0 - 100% represent growth inhibition, and numbers from -100% - 0 represent cell death. For example, a value of 40 represents 60% growth inhibition. A value of 0 means no net growth occurred over the course of the experiment. A value of -40 indicates 40% of cells at the beginning of the experiment died by the end of the experiment. A value of -100 means all cells are dead at the end of the experiment.
NCI-60 Human Tumor Cell Lines Screen was performed using the standard one-dose NCI protocol, which is described in more detail at https://dtp.cancer.gov/discovery_development/nci-60/default.htm.
Compounds with GIPRCNT values below 10 were considered active. Activity score was based on GIPRCNT using the following formula: […]
Score is 0 for GIPRCNT values of 100 or above, 50 for GIPRCNT values of 0, and 100 for GIPRCNT values of -100.

Question: `CCCCCCC[C@@H](O)CC(=O)N[C@H](CCCCN)C(=O)N[C@H](Cc1c[nH]c2ccccc12)C(=O)NC(CCCCN)C(=O)N[C@H](CC(C)C)C(=O)N[C@H](Cc1ccccc1)C(=O)N[C@H](CCCCN)C(=O)N[C@H](CCCCN)C(=O)N[C@H](CC(C)C)C(=O)N1CCCC1C(=O)N[C@H](CCCCN)C(=O)N[C@H](Cc1ccccc1)C(=O)N[C@H](CC(C)C)C(=O)N[C@H](Cc1c[nH]cn1)C(=O)N[C@H](CC(C)C)C(=O)N[C@H](C)C(=O)N[C@H](CCCCN)C(=O)N[C@H](CCCCN)C(=O)N[C@H](Cc1ccccc1)C(=O)O` (stereo not given in full) was tested. Which growth did it give?
Answer: -54.1% (active)

Question: With `COc1cc(/C=C2\C=C(c3ccc(F)cc3)N(Cc3ccccc3)C2=O)cc(OC)c1OC` as the molecule, how does the growth read?
Answer: 57.4% (inactive)

Question: `COc1cc(C(=O)OCCCCCCCCCCC[P+](c2ccccc2)(c2ccccc2)c2ccccc2)ccc1O` was tested. Which growth did it give?
Answer: -0.743% (active)

Question: For `CCN1C(=O)N(CC)C2Nn3c(s/c(=C4\C(=O)N(C5CCCC5)c5ccccc54)c3=O)=NC21` (stereo not given), which growth is on record?
Answer: 30.8% (inactive)

Question: `C=C1C(=O)O[C@H]2[C@H]1CC/C(Cn1cc(-c3ccccc3C(F)(F)F)nn1)=C\CC[C@@]1(C)O[C@@H]21` was tested. Which growth did it give?
Answer: 25.9% (inactive)

Question: For `CCN1C(=O)N(CC)C2C1NN=c1s/c(=C3\C(=O)N(C4CCCC4)c4ccccc43)c(=O)n12` (stereo not given), which growth is on record?
Answer: -25.9% (active)

Question: Which growth does the source give for `CCCCCCCCCCCCCCCCC(Br)C(=O)O` (stereo not given) here?
Answer: 94.7% (inactive)

Question: With `COc1ccc2c(c1)NC(=O)CN2c1nc(NC2CC2)nc2ccccc12` as the molecule, how does the growth read?
Answer: -12.8% (active)

Question: Which growth does the source give for `COc1cc(OC)cc(-c2n[nH]nc2-c2ccc3c(c2)OCO3)c1` here?
Answer: -1.56% (active)

Question: How did the growth turn out when `Clc1ccc(-c2nc(-c3ccco3)cn3ccnc23)cc1` was run?
Answer: 36.8% (inactive)

Question: How did the growth turn out when `C#CCC1(c2ccc(F)c(F)c2)NS(=O)(=O)c2ccccc21` (stereo not given) was run?
Answer: 109% (inactive)

Question: How did the growth turn out when `Nc1cc2c(cc1N)-c1cc(N)c(N)cc1C2` was run?
Answer: 63.5% (inactive)

Question: How did the growth turn out when `CC(=O)Nc1ccc(S(=O)(=O)NC(CCC(=O)Nc2ccc(Cl)cc2)C(=O)O)cc1` (stereo not given) was run?
Answer: 58.3% (inactive)

Question: How did the growth turn out when `CN(C)C1CCC(NC2=CC(=O)C=CC2=O)CC1` (stereo not given) was run?
Answer: 122% (inactive)

Question: Which growth does the source give for `CC[C@]1(O)C[C@@H]2CN(Cc3c([nH]c4ccccc34)[C@@](C(=O)OC)(c3cc4c(cc3OC)N(C)[C@H]3[C@@](O)(C(=O)OC)[C@H](OC(C)=O)[C@]5(CC)[C@@H]6C[C@@H]6CN6CC[C@]43[C@@H]65)C2)C1` here?
Answer: -8.06% (active)

Question: How did the growth turn out when `CN(C)CCCNC(=O)C(c1ccccc1)c1ccccc1` was run?
Answer: 104% (inactive)

Question: For `COc1cc(-c2n[nH]nc2-c2ccc3c(c2)OCCO3)cc(OC)c1OC`, which growth is on record?
Answer: -14.6% (active)

Question: How did the growth turn out when `CN1C(=O)[C@H]2c3c1cccc3[C@@]13NC(=O)O[C@H]1[C@H](CCC3(C)C)C2(C)C` was run?
Answer: 107% (inactive)

Question: How did the growth turn out when `Cc1ccc(Nc2ncnc3c2sc2ncccc23)cc1` was run?
Answer: 67% (inactive)

Question: For `CCCCCCCCCCCCOB(OCCCCCCCCCCCC)OCCCCCCCCCCCC`, which growth is on record?
Answer: 112% (inactive)

Question: With `O=C(O)c1ccc(-n2c(=O)c3ccccc3c3ccccc3c2=O)cc1` as the molecule, how does the growth read?
Answer: 118% (inactive)

Question: How did the growth turn out when `O=C1Nc2ccc(Br)cc2C1=N/C=c1\[nH]c(=O)/c(=C/c2ccc(Cl)cc2)s1` was run?
Answer: 94.5% (inactive)

Question: `Nc1nc(N)c2nc(CNc3ccc(C(=O)CC(CCC(=O)O)C(=O)O)cc3)cnc2n1` (stereo not given) was tested. Which growth did it give?
Answer: 51.4% (inactive)

Question: Which growth does the source give for `COc1cc(-c2csc(NC(=O)c3cc(C(F)(F)F)cc(C(F)(F)F)c3)n2)cc(OC)c1OC` here?
Answer: 11.1% (inactive)

Question: Which growth does the source give for `O=C1CCCCC=C1C[N+](=O)[O-]` here?
Answer: 117% (inactive)

Question: How did the growth turn out when `CCN(CC)S(=O)(=O)c1ccc2[nH]c(=O)cc(C(=O)Nc3ccc(OC)cc3OC)c2c1` was run?
Answer: 146% (inactive)

Question: Which growth does the source give for `CCc1c(C(=O)Nc2ccc3ccccc3c2)[nH]c(C)c1C(C)=O` here?
Answer: 80.2% (inactive)

Question: Which growth does the source give for `CC(=O)Nc1nc(C(=O)N2N=C(C)/C(=C/c3ccc(Cl)cc3)C2=O)cs1` here?
Answer: 117% (inactive)

Question: Which growth does the source give for `CC1=C(C#N)C(C)(C)C(C#N)=C(C)N1` here?
Answer: 88.6% (inactive)

Question: With `CNC(C)=O` as the molecule, how does the growth read?
Answer: 104% (inactive)

Question: `COc1cc(NCCN=C(N)NC(N)=NC(C)C)c2ncccc2c1` was tested. Which growth did it give?
Answer: 91.2% (inactive)

Question: For `CCNC(=O)CCCCC(=O)c1c(C)[nH]c(/C=C2\N=C(c3ccc[nH]3)C=C2OC)c1C`, which growth is on record?
Answer: 95.8% (inactive)

Question: For `CCCOC(=O)C1(O)CCCC1`, which growth is on record?
Answer: 103% (inactive)

Question: For `CCCCCCCCCN1C(=O)/C(=c2\sc3n(c2=O)C2C(NN=3)N(CC)C(=O)N2CC)c2ccccc21` (stereo not given), which growth is on record?
Answer: 18.8% (inactive)

Question: For `CCN(CC)CCSc1c2ccc(Cl)cc2nc2ccc(OC)cc12`, which growth is on record?
Answer: 100% (inactive)

Question: With `Clc1nc(Cl)c2ncn(C/C=C/Cn3cnc4c(Cl)nc(Cl)nc43)c2n1` as the molecule, how does the growth read?
Answer: 90.2% (inactive)

Question: How did the growth turn out when `O=S(=O)(NCCCNc1cc(-c2cn(-c3ccccc3)nc2-c2cccc(O)c2)ccn1)c1ccc(C(F)(F)F)cc1` was run?
Answer: 57.2% (inactive)

Question: How did the growth turn out when `NC(=O)NNC(=O)c1ccccc1` was run?
Answer: 124% (inactive)

Question: How did the growth turn out when `O=S(=O)(NCCNc1cc(-c2cn(-c3ccccc3)nc2-c2ccccc2)ccn1)c1ccc(F)cc1` was run?
Answer: 83.8% (inactive)

Question: With `CCn1cc(C(=O)O)c(=O)c2cc(F)c(N3CCN(S(=O)(=O)c4cccc5ccccc45)CC3)cc21` as the molecule, how does the growth read?
Answer: -0.385% (active)
